In all, about 68,000 sequences were measured (“fluorescence intensity (a.u.)”: median about 9,100, highest 2% from about 16,000 on). What follows is part of a selection rich in the highest values, with near analogues and random picks from the rest.

Chain of OsWRKY34 (Q0JBA9 entry or part of it): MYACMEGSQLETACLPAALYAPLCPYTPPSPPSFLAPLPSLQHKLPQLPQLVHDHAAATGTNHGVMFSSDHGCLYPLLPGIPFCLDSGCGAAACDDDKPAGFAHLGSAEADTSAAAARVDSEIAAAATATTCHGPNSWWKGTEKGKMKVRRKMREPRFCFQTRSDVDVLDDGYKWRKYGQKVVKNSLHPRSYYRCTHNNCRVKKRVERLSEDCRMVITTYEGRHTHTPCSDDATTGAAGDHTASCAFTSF

The experiment deals with OsWRKY34 (Oryza sativa, UniProt Q0JBA9 1-250). Description: protein-binding microarray (RPBM); PBS, 2% BSA, 51.3 ng/ul salmon testes DNA, 50 uM zinc acetate, 200 nM TF, 25 C, 1 h; high values mean tight binding. The conditions noted are these: protein: recombinant; tags: N-terminal polyhistidine and DsRed monomer fusion (pET32a); label: CyDye5-dUTP incorporated in the synthesized complementary strand; 3' TTTTT single-stranded linker to array surface; dsDNA, one strand shown. The method in brief:
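Transcription factors, each fused N-terminally to a polyhistidine tag and DsRed, were expressed in E. coli BL21-CodonPlus and purified on Ni–NTA. A custom Agilent array was made double-stranded by primer extension with Cy5-dUTP and blocked with 2% BSA. It was incubated with 200 nM protein in PBS, 2% BSA, salmon testes DNA and 50 µM zinc acetate at 25 °C for 1 h, then washed. The binding signal is per-feature fluorescence intensity (arbitrary units) read on an Axon 4000B scanner.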
Turning to “TCCATTTCCTTGTTTGGTTGGGTGGATGAGAATGGATTGACGGAGTCACCTAGTGCAG”, the binding signal was 9010 fluorescence intensity (a.u.). Turning to “GACCTAGCTCTGCCCTTTCTTTCTGAAATAAATAATGCATCGGAGTCACCTAGTGCAG”, the binding signal was 8960 fluorescence intensity (a.u.).

With “GGCTCCAAATCATCTGCCTTCATTGTCAGGCTTCAGTAATCGGAGTCACCTAGTGCAG”, the binding signal is 10400 fluorescence intensity (a.u.). Consider “GGAGGAGGAGCTAGGGTTTCGGATGGGAGGAGGAGGAGGGCGGAGTCACCTAGTGCAG”, for which the binding signal is 8800 fluorescence intensity (a.u.). The same measure for “TTTCATCGTTTAGTGTCTTACTCCCTTTCCGATGGTCAACCGGAGTCACCTAGTGCAG”: 9340 fluorescence intensity (a.u.).

For “TGTAGTCCCGCGTCGCACGGCATCCGGCCGGCCTCTCCTACGGAGTCACCTAGTGCAG”, the binding signal was 8760 fluorescence intensity (a.u.).

Regarding “CGGAGTCGGTCAAGCTTAACCACTATTCCTTTCCGGATTGCGGAGTCACCTAGTGCAG”, the binding signal is 61500 fluorescence intensity (a.u.). The same measure for “CTATGTTCATCCTCGTGTCATATTGTGTTCATCTTCATACCGGAGTCACCTAGTGCAG”: 11600 fluorescence intensity (a.u.); for “CCACTTTTGCAGATTGCAGGGCGCGCAGTACTGCCGACAGCGGAGTCACCTAGTGCAG”: 18900 fluorescence intensity (a.u.); for “GACTACTGAATGTGCTATTCTTGGCCTTTTCTATAGATAACGGAGTCACCTAGTGCAG”: 9960 fluorescence intensity (a.u.). The same measure for “TTACTTGTACTGTTTGACTATTCGTCTTATTCCAAAAAAACGGAGTCACCTAGTGCAG”: 8820 fluorescence intensity (a.u.); for “CATCCCTAGTCGGCGTCTTGTCATCGCCGCCCCAATCTCGCGGAGTCACCTAGTGCAG”: 8260 fluorescence intensity (a.u.).

For the sequence “ACTGTATATCGATGGCCCACTCGGCCCGACCCGTCCCGGCCGGAGTCACCTAGTGCAG”, the binding signal is 10600 fluorescence intensity (a.u.). The same measure for “CCCTCCCTGGCCGTCGTGCCCGCCGCTGCTCGCCTTCGGCCGGAGTCACCTAGTGCAG”: 10100 fluorescence intensity (a.u.); for “CCAGTCAATTTCCCCACGTGCCATCTCGCTGCATCCGCCGCGGAGTCACCTAGTGCAG”: 10500 fluorescence intensity (a.u.); for “CGCCTCGACGGGTTTGGATCTCGGGGTGGGATTAGAGGGGCGGAGTCACCTAGTGCAG”: 12900 fluorescence intensity (a.u.). The same measure for “TTCAAAATGTTTGATACCGTTGACTTTTTAGCACATTTTGCGGAGTCACCTAGTGCAG”: 29400 fluorescence intensity (a.u.); for “CTTCTGCTTCTGGTTCTGGTTCGCCTTCCTAGTTCCTACCCGGAGTCACCTAGTGCAG”: 8330 fluorescence intensity (a.u.). As to “GCTCACCTAACCCATTCACGTGGCGCCAAACCCTCAGGGGCGGAGTCACCTAGTGCAG”, the binding signal is 8250 fluorescence intensity (a.u.).

Regarding “ATAGGTGCCGGTTCTATTTTGGTATAGGGGTCGGTTGTTTCGGAGTCACCTAGTGCAG”, the binding signal is 11700 fluorescence intensity (a.u.). The same measure for “CTTCTGTCATATCACCTTGCCGCTGCTTCTGATCATCTCCCGGAGTCACCTAGTGCAG”: 8670 fluorescence intensity (a.u.). The same measure for “GGTGGGTGTTTTAATGTGACATGATATTTGTGGTTGGGTTCGGAGTCACCTAGTGCAG”: 21700 fluorescence intensity (a.u.); for “TTTTTGGTGGGGTAGAGTTGTATTTGGTTTGAGGCCAATTCGGAGTCACCTAGTGCAG”: 9480 fluorescence intensity (a.u.). In the case of “GGTGGTGGTGTGAGAGCAGTAGACAGGTTTTTCTTGGGGACGGAGTCACCTAGTGCAG”, the binding signal was 8280 fluorescence intensity (a.u.).

On to “AATTCCGGTGGTTCACCGCCGGTGAGGGTTGGAGGAGGGGCGGAGTCACCTAGTGCAG”, for which the binding signal was 8160 fluorescence intensity (a.u.). For “CTAGTTGTGTTTGTTAATTTCTTTCTATACATGGGTTACCCGGAGTCACCTAGTGCAG”, the binding signal was 11700 fluorescence intensity (a.u.). The same measure for “GCTCCATCTCTCGTCTCGCGCTTCACTCCACATCTGTTTCCGGAGTCACCTAGTGCAG”: 18300 fluorescence intensity (a.u.); for “CCCTCCGTATTTTAATGTATGACGCCGTTGACTTTTTGACCGGAGTCACCTAGTGCAG”: 26800 fluorescence intensity (a.u.). Turning to “ATATACTACCTCCATATTTTAATGTATGACGCCGTTGACTCGGAGTCACCTAGTGCAG”, the binding signal is 8860 fluorescence intensity (a.u.). The same measure for “TGTGCCGCTCCGTCGTGCTCTTCGTCGCGCCACTCATCCTCGGAGTCACCTAGTGCAG”: 9080 fluorescence intensity (a.u.); for “ACTTGTTTTACGTTCGGCTAATTAGCTGTTTGACCGTTTCCGGAGTCACCTAGTGCAG”: 15300 fluorescence intensity (a.u.); for “TCTTCTTCTTGTTTCGGCTTCCGCCTCCGTCCCGCGCGCGCGGAGTCACCTAGTGCAG”: 13800 fluorescence intensity (a.u.).

With “TTCTATGTTGTGGTTCTGTGTTTTACACTTCAGTTTTGTTCGGAGTCACCTAGTGCAG”, the binding signal is 8030 fluorescence intensity (a.u.). On to “AATAGATGACATTGTTGACTTATTCTTACATGTTTGCCCACGGAGTCACCTAGTGCAG”, for which the binding signal was 9350 fluorescence intensity (a.u.). Consider “TTTTTGTGTGTGTGCTGTGTTCTTGGGTTTCTTGGCAATGCGGAGTCACCTAGTGCAG”, for which the binding signal is 8650 fluorescence intensity (a.u.).

On to “ACAGGGCTTGGAATAGGTTGGTGTACAGGGCGGTAGCTTACGGAGTCACCTAGTGCAG”, for which the binding signal was 8670 fluorescence intensity (a.u.). For “TGCAAAGTAGTAGTTGGGGATTTAATAGTGGCTTACAATACGGAGTCACCTAGTGCAG”, the binding signal was 8620 fluorescence intensity (a.u.). The same measure for “AACCCACCTGCACGCACCGTCCTTACCTCTGTTCGATTGACGGAGTCACCTAGTGCAG”: 16800 fluorescence intensity (a.u.); for “CTCCTGACTCCTCCTCGGTTCCTCTTCCTCTCGAGCCCTTCGGAGTCACCTAGTGCAG”: 9950 fluorescence intensity (a.u.). The same measure for “GGCTGCTATATTGACCTTGCTCTTATTCCTTCATTCAATTCGGAGTCACCTAGTGCAG”: 10500 fluorescence intensity (a.u.); for “CTCTCTGTGTGTGTGTTTGCTTTCTTGGGCTGTATCGACTCGGAGTCACCTAGTGCAG”: 11800 fluorescence intensity (a.u.).

For “CACATATCGTTTAAATTTTCGACTTGACCGTTTTTCAATTCGGAGTCACCTAGTGCAG”, the binding signal was 9550 fluorescence intensity (a.u.). The same measure for “GGTTCGTTCGTTCCTCCCGCGGCGACGGGGTGGGGCACACCGGAGTCACCTAGTGCAG”: 8930 fluorescence intensity (a.u.); for “CGGTTGCGGGTGGGCAGCGGCAGCGTCGCCGGCTGGGGCGCGGAGTCACCTAGTGCAG”: 9840 fluorescence intensity (a.u.). For the sequence “GAAAATATCTGAAAGATACCGTTTGTCGTACTCCTTTTCTCGGAGTCACCTAGTGCAG”, the binding signal was 9000 fluorescence intensity (a.u.). The same measure for “GATCAAACGTTGGTTAAAAAGTCAACGGCGTCATACATTACGGAGTCACCTAGTGCAG”: 10700 fluorescence intensity (a.u.).

Regarding “ATTGTGGACTGTTTGACCTCCAGTTTGGACTGTAGGAATTCGGAGTCACCTAGTGCAG”, the binding signal is 8060 fluorescence intensity (a.u.). For the sequence “GTTTATCTCTATCTTTTTTTCATCTTCTCTCTATATATATCGGAGTCACCTAGTGCAG”, the binding signal is 11000 fluorescence intensity (a.u.). The same measure for “CTTTCTGATCACCAACTCCGCTCCTTTTAATCGCAACTACCGGAGTCACCTAGTGCAG”: 9660 fluorescence intensity (a.u.); for “CTACATCTTCTCTCGCTATCTCTCTCTGTACTCTCTCTCTCGGAGTCACCTAGTGCAG”: 11400 fluorescence intensity (a.u.).

Take “CCACACCACAGTCGCCTCTCTCCTCTTTCACCGAGAAGCGCGGAGTCACCTAGTGCAG”: the binding signal is 8150 fluorescence intensity (a.u.). The same measure for “CAAACTTCTAATTTTTCCGTCACATCAAATGTTTGGATATCGGAGTCACCTAGTGCAG”: 34900 fluorescence intensity (a.u.); for “CGTCACTTTTTTTTCTCCCCTATTTCTTTTCTCCTTTTCTCGGAGTCACCTAGTGCAG”: 10900 fluorescence intensity (a.u.). For “CTCTCTGTGTCTCCGCCGCCGCCGCCTCCGCCGCTCGCCGCGGAGTCACCTAGTGCAG”, the binding signal was 8060 fluorescence intensity (a.u.).

Source of the values: PMC7819943, “Rice protein-binding microarrays: a tool to detect cis-acting elements near promoter regions in rice”.
